Screening data as filed in PubChem.
D1 agonist: activates the human D1 dopamine receptor; activation, % at 2 µM; 1% of 360,000 active; P21728; HEK293 T-REx D1 cells, calcium flux, agonist mode; further: 0% is about no effect
Target sequence (P21728 whole entry, looked up): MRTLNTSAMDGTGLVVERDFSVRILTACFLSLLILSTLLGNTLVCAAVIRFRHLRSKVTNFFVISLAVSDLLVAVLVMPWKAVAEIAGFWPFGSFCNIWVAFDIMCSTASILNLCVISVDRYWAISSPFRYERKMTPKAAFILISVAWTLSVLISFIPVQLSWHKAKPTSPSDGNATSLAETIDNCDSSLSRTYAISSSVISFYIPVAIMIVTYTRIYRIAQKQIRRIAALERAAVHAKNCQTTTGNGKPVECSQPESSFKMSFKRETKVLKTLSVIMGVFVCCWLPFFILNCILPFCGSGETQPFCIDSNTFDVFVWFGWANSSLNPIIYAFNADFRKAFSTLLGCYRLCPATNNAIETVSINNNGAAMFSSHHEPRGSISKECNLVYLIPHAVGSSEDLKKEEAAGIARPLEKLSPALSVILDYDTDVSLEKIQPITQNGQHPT
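Agonism was scored from calcium flux recorded over 180 s (1 read/s) after pintool compound addition, following a 10-cycle baseline. Cells were inducible force-coupled HEK293 TREx D1, plated overnight at 30 C and loaded with no-wash calcium dye.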
D1 potentiator: human D1 dopamine receptor positive modulation | P21728 | HEK293 TREx D1 cells, calcium flux, dopamine EC20 potentiation | potentiation, % at 10 µM | 0.036% of 360,000 active | AID 504651; in the data active means potentiation above about 30%; further: 0% is about no effect
TRHR agonist-1: TRH receptor (human) agonism; P34981; TRHR cells, calcium flux fluo-8, FDSS agonist mode; activation, % at 2 µM; 0.18% of 360,000 active; AID 493084; further: 0% is about no effect
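Steps: seed TRHR cells overnight; add fluo-8 no-wash Ca dye, RT 30 min–1.5 h; record 10 s baseline; pin-transfer compounds; monitor fluorescence 1 cycle/s for the agonist window. Calcium increases flag candidate agonists.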
TRHR enhancer-1: TRH receptor (human) allosteric enhancement | P34981 | TRHR cells, fluo-8 calcium fluorescence, EC20 TRH enhancement | enhancement, % at 2 µM | 0.66% of 360,000 active | AID 493056; in the data active means enhancement above about 30%; further: 0% is about no effect
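Enhancer read-out: after compound pinning and an initial kinetic agonist-mode read, an EC20 of TRH (10 nM final) was injected and fluo-8 calcium signal (Ex 480/Em 530) followed at 1 s/cycle for 100 cycles in TRHR-expressing cells.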
D1 antag: human D1 dopamine receptor antagonism; activity change, negative = inhibition, % at 10 µM; HEK293 TREx D1 cells, calcium flux, dopamine EC80; hits give low values; 3.2% of 360,000 active; AID 504652; P21728; in the data active means activity change below about -30%; further: on the % scale 0 is the no-effect control and ±100 the full control effect
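Allosteric or orthosteric antagonism assessed as attenuation of the calcium response to EC80 dopamine, added 180 s after compound, in induced HEK293 Trex D1 cells loaded with no-wash calcium dye.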
TRHR enhancer-2: human TRH receptor allosteric enhancement confirmation | shares compounds with TRHR enhancer-1 | TRH receptor cell assay, enhancer confirmation qHTS | activity change, negative = inhibition, % at 46.1 µM | 970 tested, under 10 active; active means well fitted curve in the direction sought with a large enough effect; inconclusive means small, poorly fitted or top-dose-only effect, or another doubt; inactive means no such curve, though single readings can be large; an effect the other way counts as inactive or inconclusive;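 further: compound effect scored on response to added TRH at EC20 of 10 nM; 0% is about no effect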
TRHR agonist-2: human TRH receptor agonism confirmation. shares compounds with TRHR enhancer-1. TRHR-expressing cells, agonist activation read-out. Potency, µM (highest dose often 46.1 µM), for the others: at the highest dose activation, usual class: activators. 8% of 970 active. AID 493078; active means well fitted curve in the direction sought with a large enough effect; inconclusive means small, poorly fitted or top-dose-only effect, or another doubt; inactive means no such curve, though single readings can be large; an effect the other way counts as inactive or inconclusive; further: potency means the concentration at half of the fitted maximal effect; 0% is about no effect; nearly all actives have a fitted effect of over 75% in size
* hit, by the source's call; ? = inconclusive; / = no result shown. An excerpt weighted towards active compounds, which were near 4.7% of everything screened. Unless noted, no stated cut-off is given here; in the data, active means activation above about 30%; inactive means the rest.

SMILES | D1 agonist | D1 potentiator | TRHR agonist-1 | TRHR enhancer-1 | D1 antag | others
COC(=O)C1=C(c2ccc(-c3ccccc3)c(F)c2)C[C@@H]2CC[C@H]1N2C(=O)NCCc1ccccc1 | 7.9 | -0.5 | 1.6 | 4.8 | 12.2
O=C1NC(=O)N(c2cccc(Cl)c2)C(=O)/C1=C\c1ccc(Sc2nc3ccccc3[nH]2)o1 | 63.5* | 2.5 | 47.2* | 22.3 | -5.3 | TRHR enhancer-2=7.4;TRHR agonist-2=?
O=C(COc1ccccc1[N+](=O)[O-])N1CCN(CCc2ccccn2)CC1 | -0.4 | -0.7 | 0.4 | -13.2 | 2.3
CCCCCn1c(N)c(C(=O)NCCN2CCOCC2)c2nc3ccccc3nc21 | 15.0 | 0.8 | 0.9 | 0.0 | 9.2
CCC1(CC)C(=O)N(C)C(=O)NC1=NC | 0.3 | 6.5 | 0.0 | 1.1 | -34.6*
Cc1cc(C)n(-c2ccc(NN=C(C#N)C#N)cc2)n1 | 41.2* | -1.8 | 2.0 | -5.3 | -30.6*
COc1cccc(NC(=O)Cn2cc(C(=O)c3ccccc3)c3ccccc32)c1 | 6.2 | -1.2 | 1.3 | 2.0 | 4.5
Cc1ccc(C2=NCC(=O)N(CC(=O)N3CCCCC3)c3sc(C)c(C)c32)cc1 | -1.6 | 0.8 | 0.6 | 30.0* | -9.8
CCC1(CC)C(=N)N(C)C(=O)NC1=O | 3.9 | -8.9 | -2.3 | -4.2 | -12.1
Fc1ccc(NC2=NCCS2)cc1Cl | -0.7 | -2.4 | 0.0 | -3.0 | -0.3
O=C(CN1CC=C(c2ccccc2)CC1)NC(=O)NCc1ccccc1 | 4.6 | -4.0 | -0.9 | 61.6* | -3.6 | TRHR enhancer-2=?;TRHR agonist-2=2.6%
O=C(Nc1cc(C(F)(F)F)cc(C(F)(F)F)c1)c1cccn(Cc2ccccc2Cl)c1=O | 1.7 | -5.1 | 0.4 | -1.2 | 39.1
O=C(NCCN1CCOCC1)c1ccc(Cl)nc1 | 1.7 | 3.6 | 74.9* | 0.7 | 18.2 | TRHR enhancer-2=5.5;TRHR agonist-2=0.5%
CCC1(C)OC(c2ccccc2)=C/C(=C/C=C2C(=O)NC(=O)NC2=O)O1 (stereo unspecified) | 108.1* | -5.0 | 41.1* | -4.2 | -6.6 | TRHR enhancer-2=-2.7;TRHR agonist-2=?
Cc1cccc(N2C(=O)NC(=O)/C(=C/c3ccc(-c4ccc(C(=O)O)c(Cl)c4)o3)C2=O)c1 | 1.0 | -5.0 | 2.8 | 2.7 | -1.4
CC1CN=C(Nc2ccc(F)c(Cl)c2)S1 (stereo unspecified) | 14.9 | -3.4 | 0.9 | -1.2 | -32.8*
CC(Cc1ccccc1)NC(N)=O (stereo unspecified) | 1.0 | -0.3 | -0.2 | 13.0 | -7.7
Cc1ccccc1-c1nc(CS(=O)CC(=O)N2CCC3(CC2)OCCO3)c(C)o1 (stereo unspecified) | 7.6 | -0.1 | -0.7 | 41.6* | 6.7 | TRHR enhancer-2=-4.1;TRHR agonist-2=-0.6%
Cc1ccc(Cn2cccc(C(=O)Nc3cc([N+](=O)[O-])ccc3C)c2=O)cc1 | -0.3 | 0.7 | 0.5 | -7.8 | /
O=C(Nc1ccc(Cl)cc1C(=O)c1ccccc1)c1ccccc1Br | 5.7 | 0.6 | 0.8 | -2.4 | 9.9
Cc1ccccc1-n1nc(C)c2c1NC(=O)CSC2c1ccccc1C(F)(F)F (stereo unspecified) | -1.3 | 0.3 | -0.8 | -9.5 | -8.1
COc1ccc(Cn2c(O)c(C=NCCN3CCOCC3)c(=O)[nH]c2=O)cc1 | 0.7 | -4.3 | -0.3 | -1.3 | -37.4*
O=c1[nH]c(=S)[nH]c(O)c1N=Nc1ccc(S(=O)(=O)N2CCc3ccccc32)cc1 | 1.3 | -3.0 | -0.7 | 0.0 | 7.1
CC(Cc1ccccc1)NC(=O)/C=C/c1ccc(Cl)cc1 (stereo unspecified) | 1.1 | -8.9 | -1.4 | -9.1 | -32.1*
CC(Cc1ccccc1)N1C(=O)c2ccccc2C1=O (stereo unspecified) | 2.2 | -9.8 | -0.5 | 54.9* | -17.5 | TRHR enhancer-2=-13.1;TRHR agonist-2=2.1%
O=C(Cc1ccc([N+](=O)[O-])cc1)N1CCN(Cc2ccc3c(c2)OCO3)CC1 | 3.0 | 0.8 | 0.0 | 2.3 | -35.8*
Cc1cc(-c2ccccc2)cc(-c2ccccc2)[n+]1CCc1ccccc1 | -1.6 | -12.3 | -0.4 | -0.3 | -42.5*
CC(C(=O)c1ccccc1)N1C(=O)c2ccccc2C1=O (stereo unspecified) | 0.2 | -0.9 | -0.5 | 0.3 | 2.1
N#CC(C#N)=NNc1ccc(-n2ccc(C(F)(F)F)n2)cc1 | 32.9* | -14.5 | 9.1 | -9.7 | -36.0*
